Source: PubChem BioAssay (NCI)
Compounds without any hit were thinned out: in the full panel of roughly 83,000, 20% have a hit.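 Plates (96-well) were seeded with cells, treated with compound at one concentration, and incubated for 48 hours before percent growth was determined.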 A number with no mark means an inactive call. Active and inactive are the calls of the source. How the source made its calls: active means growth percent below 10; inactive means the rest.

Legend:
Assay in all cases: NCI-60 one-dose screen, 48 h (100 = growth as untreated, 0 = no growth, -100 = all killed)
Details in all cases: 10 µM unless noted
HCT-15 colon = test system: HCT-15 colon
HT29 colon = test system: HT29 colon
SNB-75 CNS = test system: SNB-75 CNS
SNB-19 CNS = test system: SNB-19 CNS
U251 CNS = test system: U251 CNS
PC-3 prostate = test system: PC-3 prostate
UACC-62 melanoma = test system: UACC-62 melanoma
LOX IMVI melanoma = test system: LOX IMVI melanoma
SK-MEL-28 melanoma = test system: SK-MEL-28 melanoma
SK-MEL-2 melanoma = test system: SK-MEL-2 melanoma
EKVX NSCLC = test system: EKVX NSCLC
SN12C renal = test system: SN12C renal
UO-31 renal = test system: UO-31 renal
ACHN renal = test system: ACHN renal
CAKI-1 renal = test system: CAKI-1 renal
A498 renal = test system: A498 renal
CCRF-CEM leukemia = test system: CCRF-CEM leukemia
MOLT-4 leukemia = test system: MOLT-4 leukemia
TK-10 renal = test system: TK-10 renal
SK-MEL-5 melanoma = test system: SK-MEL-5 melanoma

Row | SMILES | growth (HCT-15 colon) | growth (HT29 colon) | growth (SNB-75 CNS) | growth (SNB-19 CNS) | growth (U251 CNS) | growth (PC-3 prostate) | growth (UACC-62 melanoma) | growth (LOX IMVI melanoma) | growth (SK-MEL-28 melanoma) | growth (SK-MEL-2 melanoma) | growth (EKVX NSCLC) | growth (SN12C renal) | growth (UO-31 renal) | growth (ACHN renal) | growth (CAKI-1 renal) | growth (A498 renal) | growth (CCRF-CEM leukemia) | growth (MOLT-4 leukemia) | growth (TK-10 renal) [%] | growth (SK-MEL-5 melanoma) [%]
1 | O=c1[nH]c(=O)n(Cc2ccc(F)cc2)cc1F | 99.5% [50 µM] | 114% [50 µM] | 104% [50 µM] | 100% [50 µM] | 98.7% [50 µM] | 107% [50 µM] | 101% [50 µM] | 96.4% [50 µM] | 109% [50 µM] | 111% [50 µM] | 105% [50 µM] | 99.8% [50 µM] | 89.4% [50 µM] | 105% [50 µM] | 95.3% [50 µM] | 92.1% [50 µM] | 104% [50 µM] | 96% [50 µM] | – | –
2 | COc1cc(-c2ccc3cc(OC)c(OC)c(OC)c3c2)cc(OC)c1OC | 42.8% | 32.6% | 49.1% | 85.4% | 69% | 49.5% | 68.1% | 62.8% | 61% | 61% | 65.7% | 92.9% | 35.5% | 79.8% | 42.5% | 77.3% | 55.2% | 83.9% | 85.7 | –
3 | CCOC(=O)c1c(-c2cc(OC)c(OC)c(OC)c2)csc1N | 66.9% | 71.9% | 84.2% | 108% | 97.2% | 88.6% | 88.6% | 95.4% | 91.1% | 101% | 110% | 105% | – | 99.2% | 68.1% | 101% | 83.7% | 92.3% | 93.3 | –
4 | C[C@@H](Oc1cc(-c2cnn(C3CC4(CCNCC4)C3)c2)cnc1N)c1c(F)ccc(Cl)c1Cl | 1.76% (active) | -56.6% (active) | -3.45% (active) | 61.6% | 12.1% | 6.2% (active) | -88.1% (active) | -85.8% (active) | -83.4% (active) | -65.5% (active) | – | 22% | 13.8% | 28.2% | 60.9% | -6.38% (active) | -19.6% (active) | -33% (active) | – | –
5 | C=C(C)COC(=O)c1ccccc1C(=O)OCC1(C)CO1 (stereo not given) | 107% | 107% | 92.9% | 101% | 102% | 104% | 92.8% | 84.5% | 117% | 97.5% | 103% | 95.9% | – | 105% | 96.6% | 108% | 97.2% | 99.7% | 102 | –
6 | O=S(=O)(Nc1ccc(Cl)c(Cl)c1)c1ccc(-c2cnc(C3CC3)o2)cc1 | 23.9% | 10.2% | -3.4% (active) | 30.9% | 22.1% | 14.2% | 26.8% | 45.6% | 58.3% | 37.4% | 33.8% | – | 44% | 45.1% | 35.9% | – | 18.9% | 32.4% | 51.3 | –
7 | O=c1oc2ccccc2cc1-c1csc(N/N=C/c2cc3ccccc3nc2Cl)n1 | 101% | 100% | 96.7% | 96.1% | 97.2% | 95% | 91.8% | 101% | 102% | 106% | 96.1% | 90.6% | 91% | 101% | 87.5% | – | 111% | 132% | 116 | –
8 | Cc1ccc2nc(NC(=O)CSC(=S)N3CCN(C)CC3)sc2c1 | 102% | 106% | 90.8% | 108% | 108% | 95.6% | – | – | 116% | – | 98.1% | 100% | 78.5% | 100% | – | 108% | – | 123% | 122 | 107
9 | COc1cccc(C2C3=C(COC3=O)N(CCO)c3cc4c(cc32)OCO4)c1 (stereo not given) | 18.2% | 0.226% (active) | -19.9% (active) | 25.6% | 18.2% | 32.4% | 18.3% | – | 50.5% | 33% | 36.2% | 46.7% | 57.7% | 48.4% | 30% | -5.85% (active) | 21.3% | 27.1% | 59.8 | –
10 | COc1cc(-c2nc(SC(C)C)nc(Nc3ccccc3C)c2C#N)cc(OC)c1OC | 102% | 109% | 108% | 100% | 108% | 104% | 97.2% | 102% | 107% | 103% | 102% | 104% | 86.3% | 101% | 94.1% | – | 103% | 110% | – | –
11 | C[C@@H](Oc1cc(-c2cnn(C3CC4(CCCNC4)C3)c2)cnc1N)c1c(Cl)ccc(F)c1Cl (stereo not given in full) | 16.2% | -47.7% (active) | 10.3% | 72.3% | 29.5% | 15.6% | 14.3% | -73% (active) | -67.2% (active) | -47.8% (active) | – | 21.7% | 29.7% | 29.5% | 56.6% | -10.4% (active) | -6.75% (active) | -7.46% (active) | – | –
12 | CC1(C)CC(=O)C2=C(C1)Nc1cc3c(cc1C2c1ccc(F)cc1)OCO3 (stereo not given) | 93.9% | 93.2% | 77.3% | 96.5% | 90.6% | 93.5% | 98.7% | 99.1% | 92.6% | 91.3% | 92.3% | 106% | 74% | 98.6% | 96.4% | 82% | 86.4% | 83.1% | 99.4 | –
13 | O=c1c2c(=NCCN3CCCC3)cc3c(=O)n(CCCN4CCOCC4)c(=O)c4ccc(c(O)n1CCCN1CCOCC1)c2c4-3 | -11.8% (active) | -16.9% (active) | -88.8% (active) | 1.06% (active) | 5.11% (active) | -20.8% (active) | -49.7% (active) | -6.84% (active) | -32.9% (active) | -27.2% (active) | -12.8% (active) | – | 0.795% (active) | 2.23% (active) | 8.73% (active) | -78.9% (active) | 1.35% (active) | 2.58% (active) | – | –
14 | Nc1cc(Br)c(-c2nnc(CCC(=O)c3nc4ccccc4[nH]3)o2)c(Br)c1 | 104% | 84.1% | 58.9% | 85.5% | 68.2% | 74.9% | 55.6% | – | 65.4% | 34.3% | 95.6% | 95.4% | 47.4% | 102% | 90.5% | 71.7% | – | 68.2% | 101 | –
15 | Cn1c2ccc(Cl)cc2c2nn(C(=O)c3ccccc3)c(=O)nc21 | 96.7% | 108% | 88.3% | 105% | 103% | 93.2% | 107% | 98.1% | 125% | 100% | – | 103% | 71.9% | 95.2% | – | 112% | 96% | 99% | – | –
16 | OC[C@@H](O)[C@@H](O)CO | 102% | 106% | 100% | 98.3% | 98.7% | 97.2% | 98.3% | 91.3% | 112% | – | 107% | 99.6% | 80.5% | 103% | 93.9% | 101% | 100% | 94.8% | 111 | –
17 | COc1c(Cl)ccc2c(-c3nc4cc(Cl)c(F)cc4s3)cc(=O)oc12 | 82% | 5.31% (active) | 69.3% | 96% | 99.1% | 84.3% | 91.7% | -80.2% (active) | 111% | 37.7% | – | – | -88.8% (active) | 47.8% | 34.4% | 107% | -68% (active) | 44.3% | – | –
